Assay results reported in ChEMBL document CHEMBL1961873, “Compounds: GSK PKIS; Assays: Nanosyn kinase panel” (2012).

Molecular target: Tyrosine-protein kinase JAK1 (Homo sapiens) (UniProt P23458)
Conditions: at 1 µM
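Note: each value is a mean inhibition of JAK1.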

Chain of Tyrosine-protein kinase JAK1 (Homo sapiens) (P23458 whole entry): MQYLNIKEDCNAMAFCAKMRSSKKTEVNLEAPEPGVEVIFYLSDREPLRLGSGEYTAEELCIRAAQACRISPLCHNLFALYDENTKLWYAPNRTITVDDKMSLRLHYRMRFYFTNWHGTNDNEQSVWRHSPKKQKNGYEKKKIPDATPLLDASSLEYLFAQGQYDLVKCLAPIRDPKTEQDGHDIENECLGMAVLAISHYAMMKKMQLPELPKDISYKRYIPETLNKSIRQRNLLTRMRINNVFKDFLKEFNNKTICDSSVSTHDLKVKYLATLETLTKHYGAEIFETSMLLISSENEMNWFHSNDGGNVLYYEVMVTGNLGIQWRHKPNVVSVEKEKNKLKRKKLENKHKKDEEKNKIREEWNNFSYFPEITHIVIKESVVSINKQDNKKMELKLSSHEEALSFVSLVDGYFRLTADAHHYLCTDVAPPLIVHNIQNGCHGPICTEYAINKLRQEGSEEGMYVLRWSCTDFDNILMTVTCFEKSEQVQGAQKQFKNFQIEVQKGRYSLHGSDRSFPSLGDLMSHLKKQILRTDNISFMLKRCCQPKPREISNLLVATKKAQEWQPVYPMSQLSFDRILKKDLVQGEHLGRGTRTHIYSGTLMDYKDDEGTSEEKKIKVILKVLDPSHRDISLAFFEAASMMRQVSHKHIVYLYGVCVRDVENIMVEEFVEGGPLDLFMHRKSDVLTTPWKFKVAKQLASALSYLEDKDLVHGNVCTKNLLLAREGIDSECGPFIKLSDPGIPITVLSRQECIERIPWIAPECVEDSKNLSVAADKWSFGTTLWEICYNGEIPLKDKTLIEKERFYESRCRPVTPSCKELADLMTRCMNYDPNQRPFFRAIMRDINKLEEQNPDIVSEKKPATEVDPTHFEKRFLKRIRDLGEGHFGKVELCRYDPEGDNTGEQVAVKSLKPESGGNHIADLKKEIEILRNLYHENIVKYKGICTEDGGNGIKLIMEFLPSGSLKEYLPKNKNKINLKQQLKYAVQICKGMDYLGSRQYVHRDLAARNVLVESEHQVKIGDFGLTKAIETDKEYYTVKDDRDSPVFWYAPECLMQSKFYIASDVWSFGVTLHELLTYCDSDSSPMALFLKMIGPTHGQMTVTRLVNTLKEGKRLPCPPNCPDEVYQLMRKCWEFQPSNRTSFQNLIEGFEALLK

Compound | inhibition [%]
COc1ccc(-c2cc(-c3c[nH]nc3-c3ccccn3)ccn2)cc1 | 7.4
CCCN(CCS(C)(=O)=O)Cc1ccc(-c2ccc3ncnc(Nc4ccc(OCc5cccc(F)c5)c(Cl)c4)c3c2)o1 | 4.59
FC(F)(F)c1cccc(-c2nn3ncccc3c2-c2ccnc(Nc3ccc4c(c3)OCCO4)n2)c1 | -0.53
CCNC(=O)O[C@H]1CN[C@H](C#Cc2cc3ncnc(Nc4ccc(OCc5cccc(F)c5)c(Cl)c4)c3s2)C1 | -0.58
COC(=O)Nc1nc2ccc(S(=O)(=O)c3ccc(NC(=O)Nc4cc(C(F)(F)F)ccc4F)cc3)cc2[nH]1 | -1.29
CC(=O)Nc1cccc(C#Cc2cncnc2Nc2ccc(OCc3cccc(F)c3)c(Cl)c2)c1 | 3.66
CCOc1ccc2c(-c3ccnc(Nc4cccc(C(F)(F)F)c4)n3)cnn2n1 | 5.28
CC(=O)NCc1cccc(C#Cc2cncnc2Nc2ccc(OCc3cccc(F)c3)c(Cl)c2)c1 | 4.76
Cc1cccc2c1NC(=O)/C2=N\Nc1ccc(S(N)(=O)=O)cc1 | 0.61
COc1ccc(-c2nn3ncccc3c2-c2ccnc(Nc3ccc4c(c3)OCCO4)n2)cc1 | 1.48
Fc1ccc(-c2cc(-c3c[nH]nc3-c3ccccn3)ccn2)cc1 | 14.2
CCN(CC)S(=O)(=O)c1ccc(OC)c(Nc2ncc(-c3ccccc3)o2)c1 | 0.33
COc1cccc(-c2c[nH]c3c(N/N=C/c4ccncc4)ncnc23)c1 | 15.3
c1ccc(-c2nc3n(c2-c2ccc4c(c2)OCO4)CCC3)nc1 | 4.78
COc1cccc(-n2ncc3c(N/N=C/c4ccc(F)cc4)ncnc32)c1 | 6.9
Nc1ncc(-c2cccc(S(N)(=O)=O)c2)c2scc(-c3ccc(F)c(Cl)c3)c12 | 6.91
Cc1ccc2c(-c3ccnc(Nc4ccccc4)n3)c(-c3ccc(F)cc3)nn2n1 | -5.84

Compound | inhibition [%]
CS(=O)(=O)CCNCc1ccc(-c2ccc3ncnc(Nc4ccc(OCc5ccccc5)c(C(F)(F)F)c4)c3c2)o1 | 3.56
NC(=O)c1sc(-n2cnc3ccc(C(F)(F)F)cc32)cc1OCc1ccccc1Br | 10.6
CCn1c(-c2nonc2N)nc2ccccc21 | -0.06
NS(=O)(=O)c1ccc(Nc2ncc(-c3ccccc3)o2)cc1 | 5.63
COc1ccc2[nH]c3c4[nH]c5ccc(OC)cc5c4c4c(c3c2c1)C(=O)NC4=O | 5.89
Nc1nc(-c2ccc(F)cc2)c(-c2ccc3ncccc3n2)s1 | 6.76
COc1ccc(CNC(=O)c2ccc(-c3cc(-c4nnc(C)o4)ccc3C)cc2)cc1 | 19.9
O=C(O[C@H]1CN[C@H](C#Cc2cc3ncnc(Nc4ccc(Cc5ccccc5)cc4)c3s2)C1)N1CCOCC1 | 1.8
N#Cc1c(NC(=O)CN2CCOCC2)sc2c1CCCC2 | 9.38
Cc1cccc(Nc2ncc(-c3ccccc3)o2)c1 | 0.42
O=C(Nc1n[nH]c2cc(-c3ccc(F)cc3)ccc12)C1CC1 | 4.17
COC(=O)c1sc(-n2cnc3cc(OC)c(OC)cc32)cc1OCc1ccccc1C(F)(F)F | -0.23
Cc1ccc(O)cc1Nc1ccnc2cc(-c3ccccn3)ccc12 | 3.25
CCc1nn2ncccc2c1-c1ccnc(NC2CC2)n1 | 0.58
CCn1cc(-c2ccnc3[nH]ccc23)c(-c2cccc(NC(=O)Nc3ccc(OCc4ccccc4)cc3)c2)n1 | 1.7
COc1cc2c(cc1Nc1nc(Nc3ccsc3C(N)=O)c3cc[nH]c3n1)N(C(=O)CN(C)C)CCC2(C)C | 2.78
